Only a selection was taken, and hits are over-represented in it overall.
STK33 kin inh = blocks human STK33 kinase activity; Q9BYT3; ADP-Glo luminescence, MBP substrate; inhibition, % at 12.5 µM; 27,000 compounds, 0.44% hits; AID 2322; in the data active = inhibition above about 20%
Target sequence (Q9BYT3 whole entry, looked up): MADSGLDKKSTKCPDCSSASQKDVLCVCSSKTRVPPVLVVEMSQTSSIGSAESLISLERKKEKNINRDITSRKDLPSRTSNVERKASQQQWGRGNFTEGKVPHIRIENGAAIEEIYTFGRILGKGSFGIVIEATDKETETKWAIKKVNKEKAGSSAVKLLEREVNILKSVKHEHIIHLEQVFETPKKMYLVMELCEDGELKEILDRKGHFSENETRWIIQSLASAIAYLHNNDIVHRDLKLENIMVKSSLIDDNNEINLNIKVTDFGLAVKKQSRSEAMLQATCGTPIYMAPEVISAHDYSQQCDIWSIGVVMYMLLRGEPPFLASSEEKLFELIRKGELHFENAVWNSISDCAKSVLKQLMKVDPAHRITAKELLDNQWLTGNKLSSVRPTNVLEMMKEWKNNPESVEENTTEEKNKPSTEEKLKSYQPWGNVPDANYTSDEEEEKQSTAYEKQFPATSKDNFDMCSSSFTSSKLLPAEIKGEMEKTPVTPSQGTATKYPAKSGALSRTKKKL
NOMO-1 viab = STK33 inhibitor candidate reducing NOMO-1 cell viability; NOMO-1 AML viability, CellTiter-Glo luminescence, 72 h; inhibition, % (test concentration not listed); 37,000 compounds, 7.5% hits; in the data active = inhibition above about 80%
p53 PUMA act = restores mutant p53 pathway signaling in SW480 cells. SW480 PUMA-promoter luciferase, p53 mutant reactivation. activation, % at 9.98 µM. 28,000 compounds, 1.5% hits. AID 624151; in the data active = activation above about 52%
MITF inhib = MITF inhibition. 37,000 compounds, 0.28% hits. inhibition, % (test concentration not listed). TRPM1 promoter luciferase, luminescence, 24 h; in the data active = inhibition above about 85%;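 also: human melanocyte line stably carrying TRPM1 promoter luciferase reporter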
Of the large screens only hits and unclear results are named; the others gave an inactive call.

COC(=O)c1cccc(NC(=O)CSc2n[nH]c(-c3ccc(Cl)cc3)n2)c1	none (no result: NOMO-1 viab, MITF inhib)
Cc1nc(C2C(=O)c3ccc(O)c(O)c3OC2C(F)(F)F)cs1 (configuration not stated)	NOMO-1 viab 107.0 (no result: p53 PUMA act)
C[C@@H]1CN([C@@H](C)CO)C(=O)c2cccc(NC(=O)Nc3ccc(C(F)(F)F)cc3)c2O[C@H]1CN(C)Cc1ccc(-c2ccccc2)cc1	none (no result: STK33 kin inh, p53 PUMA act)
CCc1ccc(NC(=O)COc2ccc(NC(C)=O)cc2)cc1	none
C[C@@H]1CN([C@H](C)CO)C(=O)c2cc(NS(=O)(=O)c3cccs3)ccc2O[C@@H]1CN(C)Cc1ccc(-c2ccccc2)cc1	NOMO-1 viab 113 (no result: STK33 kin inh)
COC(=O)c1sccc1NC(=O)c1cc(-c2ccccn2)nc2ccc(Br)cc12	none
O=C(Oc1cc(=O)oc2c1c(=O)n1c3c(cccc23)CC1)c1ccccc1	NOMO-1 viab 140 (no result: STK33 kin inh, p53 PUMA act)
CS(=O)(=O)N(CC(=O)Nc1c(F)cccc1F)c1ccc(Br)cc1	none
C[C@@H]1CN([C@@H](C)CO)C(=O)c2cc(NC(=O)Nc3ccc(C(F)(F)F)cc3)ccc2O[C@H]1CN(C)Cc1ccc2c(c1)OCO2	none (no result: STK33 kin inh, p53 PUMA act)
C[C@H]1CN([C@@H](C)CO)C(=O)Cc2cc(NS(=O)(=O)c3ccc(Cl)cc3)ccc2O[C@@H]1CN(C)Cc1ccc(-c2ccccc2)cc1	NOMO-1 viab 124.2 (no result: p53 PUMA act)
Cc1ccc(S(=O)(=O)Nc2ccc3c(c2)C(=O)N([C@H](C)CO)C[C@H](C)[C@H](CN(C)C(=O)Nc2cccc4ccccc24)OCCCC[C@@H](C)O3)cc1	NOMO-1 viab 111 (no result: p53 PUMA act)
C[C@@H]1CN([C@@H](C)CO)C(=O)Cc2cc(N(C)C)ccc2O[C@@H]1CN(C)Cc1ccc(Oc2ccccc2)cc1	NOMO-1 viab 106 (no result: p53 PUMA act)
Cc1nc(SCC(=O)Nc2oc(-c3ccccc3)c(-c3ccccc3)c2C#N)nc2c1CCCC2	none
N#CSCC(=O)C12CC3CC(CC(C3)C1)C2	NOMO-1 viab 112.8 (no result: STK33 kin inh, p53 PUMA act)
Cc1ccc2cc3c(nc2c1)N(c1ccc(C(=O)NCc2ccco2)cc1)CC3	NOMO-1 viab 115.7 (no result: STK33 kin inh, p53 PUMA act)
C[C@@H]1CN([C@H](C)CO)C(=O)c2cccc(NC(=O)Nc3ccccc3)c2O[C@H]1CN(C)C(=O)Nc1ccc(C(F)(F)F)cc1	none (no result: STK33 kin inh, p53 PUMA act)
Cc1ccccc1NC(=O)CSc1nnc(-c2ccc(C(C)(C)C)cc2)n1C	none
O=C(COc1ccc(I)cc1)Nc1cccc(-c2nnc(-c3ccco3)o2)c1	p53 PUMA act 79
C[C@@H]1CN([C@H](C)CO)C(=O)Cc2cc(NS(=O)(=O)c3ccc(F)cc3)ccc2O[C@H]1CN(C)Cc1ccc(C(F)(F)F)cc1	NOMO-1 viab 127.2 (no result: p53 PUMA act)
Cc1cc(C)cc(OCC(=O)Nc2cccc(-c3nnc(-c4ccco4)o3)c2)c1	none
C[C@@H]1CN([C@@H](C)CO)C(=O)c2cc(NC(=O)Nc3ccccc3)ccc2O[C@H]1CN(C)Cc1ccc(Oc2ccccc2)cc1	NOMO-1 viab 112 (no result: STK33 kin inh, p53 PUMA act)
COc1cc(OC)cc(-c2nc(N)c3c(C)c(-c4ccc(OC)c(OC)c4)sc3n2)c1	NOMO-1 viab 115 (no result: STK33 kin inh, p53 PUMA act)
C[C@@H]1CN([C@@H](C)CO)C(=O)c2cccc(NS(C)(=O)=O)c2O[C@@H]1CN(C)Cc1ccc(C(=O)Nc2ccccc2N)cc1	NOMO-1 viab 123 (no result: STK33 kin inh, p53 PUMA act)
Cc1sc(NC(=S)NC(=O)c2ccco2)c(C(N)=O)c1C	p53 PUMA act 59
O=C(CS(=O)c1ccccc1[N+](=O)[O-])Oc1ccc(Cl)cc1Cl (configuration not stated)	none
C[C@H]1CN([C@@H](C)CO)C(=O)c2cc(NC(=O)Nc3ccc(F)cc3)ccc2O[C@H]1CN(C)Cc1ccc2c(c1)OCO2	NOMO-1 viab 92.2
COc1ccc(S(=O)(=O)Nc2ccc3c(c2)C(=O)N([C@@H](C)CO)C[C@@H](C)[C@@H](CN(C)Cc2ccc(C(F)(F)F)cc2)O3)cc1	NOMO-1 viab 115 (no result: STK33 kin inh, p53 PUMA act)
NC(=O)CN(Cc1ccc(Cl)c(Cl)c1)S(=O)(=O)c1ccc(Br)cc1	none
C[C@@H]1CN([C@@H](C)CO)C(=O)Cc2cc(NC(=O)NC3CCCCC3)ccc2O[C@@H]1CN(C)Cc1ccc(Cl)c(Cl)c1	NOMO-1 viab 111 (no result: p53 PUMA act)
COc1cc(O)c2c(=O)cc(-c3ccc(O)cc3)oc2c1	none (no result: p53 PUMA act)
O=S(=O)(NCc1ccccn1)c1cc(Cl)c(Cl)cc1Cl	none
CS(=O)(=O)N(CC(=O)Nc1cccc([N+](=O)[O-])c1)c1cc(Cl)c(Cl)cc1Cl	none
C[C@@H]1CN([C@H](C)CO)C(=O)Cc2cc(NS(=O)(=O)c3ccc(Cl)cc3)ccc2O[C@@H]1CN(C)Cc1ccc(Cl)c(Cl)c1	NOMO-1 viab 117 (no result: p53 PUMA act)
C[C@H](CO)N1C[C@H](C)[C@H](CN(C)Cc2ccc(Cl)c(Cl)c2)Oc2ccc(NC(=O)C3CCCCC3)cc2CC1=O	none (no result: p53 PUMA act)
CC(C)(C)C1CCc2c(sc(NC(=O)COc3ccc(Cl)cc3)c2C(N)=O)C1 (configuration not stated)	NOMO-1 viab 89.1
Cc1ccc2nc(-c3cccc(NC(=O)COc4ccccc4C)c3)oc2c1	none
C[C@H](CO)N1C[C@H](C)[C@H](CN(C)Cc2ccc(-c3ccccc3)cc2)Oc2c(NC(=O)Nc3ccc(C(F)(F)F)cc3)cccc2C1=O	NOMO-1 viab 82 (no result: STK33 kin inh)
CC(C(=O)Nc1cccc(Cl)c1)N(c1ccc(Cl)cc1)S(C)(=O)=O (configuration not stated)	none
CC1=CC(c2ccccc2)=C(C#N)C(=S)C1CC(=O)c1cccs1 (configuration not stated)	none (no result: STK33 kin inh, p53 PUMA act)
C[C@@H]1CCCCO[C@@H](CN(C)C(=O)Nc2cccc3ccccc23)[C@@H](C)CN([C@H](C)CO)C(=O)c2cc(NS(=O)(=O)c3ccccc3)ccc2O1	none (no result: p53 PUMA act)
C[C@H]1CCCCO[C@@H](CN(C)C)[C@@H](C)CN([C@@H](C)CO)C(=O)c2cc(NC(=O)Nc3ccc(C(F)(F)F)cc3)ccc2O1	none (no result: STK33 kin inh, NOMO-1 viab, MITF inhib)
COc1cc(C(=O)NC2(C(F)(F)F)C(=O)N(Cc3ccco3)C3=C2C(=O)CC(C)(C)C3)cc(OC)c1OC (configuration not stated)	none
COc1cc(OC)cc(-c2nnc(SCC(=O)Nc3ccc(F)cc3)o2)c1	p53 PUMA act inconclusive
C[C@H](CO)N1C[C@H](C)[C@H](CN(C)C(=O)Nc2ccc(C(F)(F)F)cc2)Oc2c(NS(=O)(=O)c3ccc(F)cc3)cccc2C1=O	NOMO-1 viab 84 (no result: STK33 kin inh, p53 PUMA act)
COC(=O)c1cc2ccccc2[nH]1	none (no result: STK33 kin inh, p53 PUMA act)
O=C(CSc1nnc(-c2ccccc2O)n1-c1ccccc1)Nc1ccc(Oc2ccccc2)cc1	none
